Screening results as filed in PubChem.
PKA-R1A act: activators of PKA-R1A holoenzyme, primary screen, biochemical, fluorescence polarization, Cy5-IP20, bovine R1A, mouse PKAc; PKA-R1A dissociation; scaled: DMSO 0%, 113 µM cGMP 100%; hit rate 0.083% among 340,000; activation, % at 11.4 µM;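 active means percent activation above the mean of all tested compounds plus 3 SD, cut at about 19% in these data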;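 further: higher means more PKAc released from R1A so a rise in polarization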
Rtt109 HAT inh: inhibitors of C. albicans Rtt109/Vps75 HAT, primary screen, biochemical, ThioGlo CoA-SH fluorescence, plate reader; Histone acetyltransferase RTT109 (Candida albicans (strain SC5314 / ATCC MYA-2876)), …; hit rate 0.16% among 330,000; AID 540336, 2011; purified Rtt109/Vps75, 4 h; inhibition, % at 34.9 µM;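 active means inhibition of at least 50% in every replicate; inconclusive means best replicate reaches 50% inhibition but some replicates fall short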
HDAC3 inh: HDAC3 deacetylase inhibitors, primary screen, biochemical, fluorescence, cell-free homogeneous. inhibition, % at 8.3 µM. recombinant HDAC3, fluorogenic peptide/trypsin coupled. hit rate 0.15% among 320,000. AID 2718, 2010; in the data active means inhibition above about 26%, passing the limit was not always enough; inconclusive means no clear call, values can overlap the other calls
PKA-R2B act: activators of PKA-R2B holoenzyme, primary screen, biochemical, fluorescence polarization, Cy5-IP20, human | cAMP-dependent protein kinase catalytic subunit beta (Homo sapiens) + cAMP-dependent … | PKA-R2B holoenzyme dissociation; R2B truncated from residue 108, S112A mutant; 0% DMSO only, 100% 113 µM cGMP | activation, % at 11.4 µM | hit rate 0.079% among 340,000;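 active means activation above a cutoff set at the mean over all compounds plus 3 SD, cut at about 18% in these data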;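 further: higher means more holoenzyme dissociation and a rise in polarization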
Target sequence (P31323 whole entry, looked up, other chains not shown, the tested form may be a part): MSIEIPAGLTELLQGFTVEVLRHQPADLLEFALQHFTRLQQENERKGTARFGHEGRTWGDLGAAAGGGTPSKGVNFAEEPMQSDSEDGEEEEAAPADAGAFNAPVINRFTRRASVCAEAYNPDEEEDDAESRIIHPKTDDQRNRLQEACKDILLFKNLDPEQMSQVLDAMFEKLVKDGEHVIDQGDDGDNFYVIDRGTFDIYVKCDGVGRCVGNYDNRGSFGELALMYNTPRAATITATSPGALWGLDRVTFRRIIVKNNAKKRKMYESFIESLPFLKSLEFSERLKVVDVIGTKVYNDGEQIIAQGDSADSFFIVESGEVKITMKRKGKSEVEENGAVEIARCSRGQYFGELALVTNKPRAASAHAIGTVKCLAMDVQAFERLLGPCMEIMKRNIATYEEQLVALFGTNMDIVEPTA
R2B FP artifact: fluorescence polarization artefacts, biochemical, artefact control for PKA-R2B activator project; shares compounds with PKA-R2B act; FP artifact counterscreen; activation, % at 11.4 µM; hit rate 6% among 270; AID 504796, 2011; in the data active means activation above about 20%;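 further: Cy5 labelled IP20 peptide probe with compound but no PKA protein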
PKA-R2B confirm: activators of PKA-R2B holoenzyme, confirmation, biochemical, fluorescence polarization, human | hit rate 9% among 270 | shares compounds with PKA-R2B act | PKA-R2B complex, activation | activation, % at 11.4 µM; in the data active means activation above about 19%
Target sequence (P31323 whole entry, looked up): as the sequence (P31323 whole entry, looked up, other chains not shown, the tested form may be a part) above
R1A FP artifact: FP signal interference without PKA proteins, confirmation, artefact control for PKA-R1A activator project, biochemical, fluorescence polarization, triplicate; hit rate 7% among 280; Cy5-IP20 peptide alone, fluorescence polarization artifact counterscreen; shares compounds with PKA-R1A act; activation, % at 11.4 µM; AID 504799, 2011;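 active means mean activation over triplicate runs exceeds the adjusted cutoff derived for the parent primary screen, cut at about 19% in these data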;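 further: no PKA protein present so any polarization rise reflects compound interference; higher means stronger polarization artifact and likely false positive in parent screen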
PKA-R1A confirm: activators of PKA-R1A holoenzyme, confirmation, biochemical, fluorescence polarization, Cy5-IP20, triplicate. shares compounds with PKA-R1A act. PKA-R1A holoenzyme dissociation. activation, % at 11.4 µM. hit rate 9% among 280;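 active means mean activation over replicate wells exceeds the adjusted hit threshold taken from the earlier primary screen, cut at about 20% in these data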
Of the large screens only hits and unclear results are named; the others gave an inactive call (follow-up assays come after a bar, where shown). Rows were chosen to be rich in hits. Some 0.43% of all compounds tested hit in one or more screens of this group.

O=C(O)C1CCC(N2C(=O)c3cccc([N+](=O)[O-])c3C2=O)CC1 (stereo not drawn)	PKA-R1A act 18.8 | R1A FP artifact inactive | PKA-R1A confirm inactive
COc1ccc(OCC(=O)Nc2ccccc2C(=O)NC2CC2)cc1	none
Cc1cc2ccccn2c1C(=O)c1ccc(Cl)c([N+](=O)[O-])c1	PKA-R1A act 20.3 | R1A FP artifact inactive | PKA-R1A confirm inactive
C[C@H](CO)N1C[C@H](C)[C@@H](CN(C)C(=O)Nc2ccc3c(c2)OCO3)Oc2c(NS(=O)(=O)c3ccc(F)cc3)cccc2C1=O	none
CCOP1(=O)OCC2OC(n3cnc4c(N)ncnc43)C(O)C2O1 (stereo not drawn)	PKA-R1A act 102.3, PKA-R2B act 90.9 | R2B FP artifact inactive | PKA-R2B confirm 65.0 | R1A FP artifact inactive | PKA-R1A confirm 75.9
O=C(COC(=O)C1COc2ccccc2O1)NC(=O)NC1CCCC1 (stereo not drawn)	PKA-R1A act 20.4 | R1A FP artifact inactive | PKA-R1A confirm inactive
CS(=O)(=O)c1sc(C#N)c2c1C(=O)CC(c1ccccc1)C2 (stereo not drawn)	none
CCn1cc(C(=O)N(C)CC(OC)OC)c(=O)c2cc(S(=O)(=O)N3CCOCC3)ccc21	none
CCN(CC)c1ccc(C(=C2C=CC(=[N+](CC)CC)C=C2)c2ccc(S(=O)(=O)O)cc2S(=O)(=O)[O-])cc1	PKA-R1A act 34.0, PKA-R2B act 39.0 (no result: HDAC3 inh) | R2B FP artifact 49.2 | PKA-R2B confirm 48.5 | R1A FP artifact 49.2 | PKA-R1A confirm 52.3
Cc1oc2ccc(OCc3c(F)cccc3Cl)cc2c1C(=O)O	PKA-R1A act 51.4, PKA-R2B act 26.6 | R2B FP artifact 45.0 | PKA-R2B confirm 51.9 | R1A FP artifact 45.0 | PKA-R1A confirm 50.7
CCCCOC(=O)Cc1c(O)c2ccccc2[nH]c1=O	none
CCCCNC(=O)CSc1nc(Cc2ccccc2)nc2ccccc12	none
Nc1ncnc2c1nc(Br)n2[C@@H]1O[C@@H]2COP(=O)(O)O[C@H]2[C@H]1O	PKA-R1A act 116.6, PKA-R2B act 107.3 | R2B FP artifact inactive | PKA-R2B confirm 97.8 | R1A FP artifact inactive | PKA-R1A confirm 105.6
CN(C)c1ccc(C(=O)OCC(=O)Nc2ccc(S(N)(=O)=O)cc2)cc1	PKA-R1A act 45.7, PKA-R2B act 48.4 | R2B FP artifact 58.4 | PKA-R2B confirm 59.4 | R1A FP artifact 58.4 | PKA-R1A confirm 62.5
COCC(C)n1c(SC(C)C(=O)NC2CCCCC2C)nc2ccccc2c1=O (stereo not drawn)	none
CSc1cc(C)c(OCC(=O)Nc2ccc(NC(C)=O)cc2)c(C)c1	none
O=C(NC12CC3CC(CC(C3)C1)C2)N1CCN(C(=O)c2ccco2)CC1	none (no result: Rtt109 HAT inh)
CC[n+]1c(/C=C(\C)OC)sc2ccccc21	none (no result: HDAC3 inh)
Cc1ccc(C(=O)c2ccccc2C(=O)OCC(=O)N2CCCC2)cc1	PKA-R1A act 20.4 | R1A FP artifact inactive | PKA-R1A confirm inactive
Cc1cc(C)c(C)c(S(=O)(=O)N2CCC(C(=O)NNC(=O)c3ccccc3O)CC2)c1C	PKA-R1A act 46.8, PKA-R2B act 46.1 (no result: HDAC3 inh) | R2B FP artifact 53.2 | PKA-R2B confirm 43.8 | R1A FP artifact 53.2 | PKA-R1A confirm 44.8
COCCCn1c(SCC(=O)NC2CCCC2)nnc1-c1ccco1	PKA-R1A act 26.2 | R1A FP artifact inactive | PKA-R1A confirm inactive
Nc1cc(N)nc(SCc2cc(=O)oc3cc4c(cc23)CCC4)n1	PKA-R1A act 20.5 | R1A FP artifact inactive | PKA-R1A confirm inactive
COc1cccc(CNc2nc3nc(C)cc(=O)n3[nH]2)c1	none
Cc1cccc(NC(=S)N2N=CCC2c2ccccc2)c1 (stereo not drawn)	none
Nc1nc2c(nc(Br)n2[C@@H]2O[C@@H]3COP(=O)(O)O[C@H]3[C@H]2O)c(=O)[nH]1	PKA-R1A act 52.6, PKA-R2B act 77.5 | R2B FP artifact inactive | PKA-R2B confirm 78.0 | R1A FP artifact inactive | PKA-R1A confirm 50.4
Cc1cc(=O)n2[nH]c(NCc3c(F)cccc3Cl)nc2n1	PKA-R1A act 60.2, PKA-R2B act 72.3 | R2B FP artifact 103.1 | PKA-R2B confirm 92.7 | R1A FP artifact 103.1 | PKA-R1A confirm 99.9
COc1ccc(NC(=O)C2CC2(Cl)Cl)cc1S(=O)(=O)N1CCCCC1 (stereo not drawn)	none (no result: Rtt109 HAT inh, HDAC3 inh)
COc1cc2nc(C3CCC3)nc(N3CCN(c4ccccc4OC)CC3)c2cc1OC	none
CCOC(=O)COc1ccc2c(c1)C(=O)CC(C)(C)O2	PKA-R1A act 18.9 | R1A FP artifact inactive | PKA-R1A confirm inactive
CCC(NC(=O)OCc1ccccc1)C(=O)Oc1ccc2ccc(=O)oc2c1 (stereo not drawn)	PKA-R2B act 18.8 | R2B FP artifact inactive | PKA-R2B confirm inactive
Cc1cc(NC(=O)/C=C/c2ccccc2)c(C(C)C)cc1O	none
COCC(C)n1c(COc2ccccc2F)nnc1SCC(=O)c1c(N)n(C)c(=O)n(C)c1=O (stereo not drawn)	none
Cc1cccc(C(=O)OCC(=O)N2CCCCCC2)c1C	none
Cc1sc(N)nc1-c1ccccc1	PKA-R1A act 21.1 | R1A FP artifact inactive | PKA-R1A confirm inactive
O=C(NCc1ccco1)c1cccc2c1C(=O)c1ccc(N3CCC(N4CCCCC4)CC3)cc1S2(=O)=O	PKA-R1A act 19.6 (no result: Rtt109 HAT inh, HDAC3 inh) | R1A FP artifact inactive | PKA-R1A confirm inactive
CCCCc1nnc(SCC(=O)Nc2nccs2)n1C	none
CC1=C/C(=C(/c2cc(C)c(O)c(Br)c2)c2ccccc2S(=O)(=O)O)C=C(Br)C1=O	PKA-R1A act 35.3, PKA-R2B act 27.6 | R2B FP artifact 51.1 | PKA-R2B confirm 45.5 | R1A FP artifact 51.1 | PKA-R1A confirm 49.3
COc1cc(OC)c(C2CC(=O)N3CN(c4ccccc4C)CSC3=C2C#N)cc1OC (stereo not drawn)	none (no result: PKA-R1A act, Rtt109 HAT inh, PKA-R2B act)
CNC[C@H](Cc1cccc2ccccc12)NC[C@H](CCSC)NCC1CCC(C(C)(C)C)CC1 (stereo partly drawn)	none (no result: PKA-R1A act, Rtt109 HAT inh, PKA-R2B act)
